The source of these data is PubChem BioAssay (Tox21).

Assay [1] addresses Nuclear receptor subfamily 1 group I member 3 (Homo sapiens) (UniProt Q14994). Nature of the assay: qHTS assay to identify small molecule antagonists of the constitutive androstane receptor (CAR) signaling pathway (AID 1224838).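 Also: HepG2 cells stably expressing hCAR with CYP2B6 luciferase reporter stimulated by CITCO; nearly all actives have a fitted effect of over 40% in size.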 Also: potency is read from the fitted curve at half-maximal effect. In short, it runs like this:
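Read-out: ONE-Glo luciferase luminescence after 30 min at room temperature. HepG2-CYP2B6-hCAR double-stable cells, compounds in 15-point titration plus 50 nM CITCO final, 24 h at 37 C/5% CO2.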
On the technique in general: In qHTS, concentration-response curves come from the screen itself.

The target is the same in assay [2]. The assay is described as follows: qHTS assay to identify small molecule agonists of the constitutive androstane receptor (CAR) signaling pathway (AID 1224839).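 Also: HepG2 cells stably carrying human CAR and a CYP2B6 luciferase reporter; nearly all actives have a fitted effect of over 15% in size.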 Put shortly:
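Cells were plated and incubated 4 hrs, then dosed with compounds at 15 concentrations. PK11195 was added to 0.75 uM final. After 24 hrs at 37 C, luciferase luminescence was measured.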

For assay [3], the target named is Thyrotropin receptor (Homo sapiens) (UniProt P16473). Nature of the assay: qHTS assay to identify small molecule agonists of the thyroid stimulating hormone receptor (TSHR) signaling pathway (AID 1224843; calls by dose curve; also: nearly all actives have a fitted effect of over 45% in size). In short, it runs like this:
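Compounds are titrated over 15 concentrations, in triplicate, onto TSHR-HEK293 cells seeded at 800/well. Plates sit 30 min at room temperature before cAMP-d2 and anti-cAMP cryptate are added; signal is read after a further hour.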

The nature of assay [4]: qHTS assay to identify small molecule agonists of the hypoxia (HIF-1) signaling pathway - cell viability counter screen (AID 1224844; calls by dose curve; also: nearly all actives have a fitted effect of over 50% in size; also: potency is read from the fitted curve at half-maximal effect). In short, it runs like this: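 CellTiter-Glo luminescence read-out, 30 min RT, taken in the same wells as the beta-lactamase HRE reporter assay; HRE-bla ME-180 cells, 0.5% dialyzed FBS, 17 hr compound treatment at 37C, 5% CO2.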
Assay [5] in a line: qHTS assay to identify small molecule agonists of H2AX (AID 1224845; active = well fitted activation curve with a large enough effect in the signal ratio in the repeat runs, not every such curve was filed as active; the % refers to the signal ratio; also: potency is read from the fitted curve at half-maximal effect). Put shortly: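 Wild-type CHO-K1 cells plated overnight, then exposed 3 hr at 37C to compounds at 15 concentrations (0.76% DMSO). Lysed, then HTRF anti-pH2AX(S139)-cryptate/anti-H2AX-d2 detection after 24 hr at room temperature; emissions 665 and 620 nm.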
The nature of assay [6]: qHTS assay to identify small molecule agonists of the hypoxia (HIF-1) signaling pathway (AID 1224846; active = well fitted activation curve with a large enough effect in the signal ratio in the repeat runs, not every such curve was filed as active; the % refers to the signal ratio). Put shortly:
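Beta-lactamase FRET read-out (CCF4-AM substrate) from ME-180 cells carrying an HRE-driven bla reporter, after 17 hrs compound exposure at 37C/5% CO2. Cells were seeded at 2,000 per well in 0.5% dialyzed FBS medium and preincubated 5 hrs.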

The nature of assay [7]: qHTS assay to identify small molecule agonists of H2AX - cell viability counter screen (AID 1224847; calls by dose curve; also: top concentration of the series differs between compounds; nearly all actives have a fitted effect of over 30% in size). Put shortly:
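Cytotoxicity counter screen in wild-type CHO-K1 cells: a 3 hr compound treatment at 37C across 15 concentrations, followed by CellTiter-Glo luminescence to gauge viable cells.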

Assay [8] in a line: qHTS RealTime-Glo MT Cell Viability Assay in HepG2 cells - 24 hour (AID 1224867). Also: nearly all actives have a fitted effect of over 50% in size. Put shortly: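 Tox21 10K library screened in qHTS format on HepG2 cells carrying RealTime-Glo reagents. Compounds were added after a 5 h preincubation, and the luminescent signal from continuous culture was measured repeatedly during 40 h treatment.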
Assay [9] is described as follows: qHTS RealTime-Glo MT Cell Viability Assay in HEK293 cells - 32 hour (AID 1224868). Also: nearly all actives have a fitted effect of over 50% in size. Also: potency is read from the fitted curve at half-maximal effect. In short, it runs like this: (§1)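 Luminescence generated by NanoLuc from substrate produced by living HEK293 cells served as the viability signal. Each value reflects the reading at its stated time point during continuous 40 h compound exposure at 37 C.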
Assay [10] is described as follows: A CellTox Green Cytotoxicity Assay to monitor cytotoxicity in HEK293 cells - 0 hour (AID 1224869). Also: nearly all actives have a fitted effect of over 50% in size. Also: potency is read from the fitted curve at half-maximal effect. Put shortly:
(§2)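 Read-out: fluorescence of a cell-impermeant cyanine dye staining DNA of dead cells, proportional to cytotoxicity. HEK293, 600 cells/well with reagent, compound (23 nL DMSO) added after 5 h; reads at 0, 8, 16, 24, 32, 40 h.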

A short description of assay [11]: A CellTox Green Cytotoxicity Assay to monitor cytotoxicity in HEK293 cells - 40 hour (AID 1224871). Also: nearly all actives have a fitted effect of over 45% in size. Also: potency is read from the fitted curve at half-maximal effect. In short, it runs like this: as §2
The nature of assay [12]: qHTS RealTime-Glo MT Cell Viability Assay in HEK293 cells - 16 hour (AID 1224872). Put shortly:
as §1

Assay [13] in a line: qHTS RealTime-Glo MT Cell Viability Assay in HepG2 cells - 8 hour (AID 1224873). Also: nearly all actives have a fitted effect of over 55% in size. Put shortly: (§3)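 HepG2 cells mixed with RealTime-Glo MT reagents (NanoLuc plus cell-permeant prosubstrate) were seeded at 600 cells/well, incubated 5 h at 37 C/5% CO2, then pinned with compounds in DMSO; nonlytic luminescence tracked viability during 40 h treatment.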
Assay [14] can be described thus: qHTS assay to identify small molecule antagonists of the estrogen related receptor signaling pathway with the pleiotropic PPARgamma coactivator (PGC) from Tox21 10K library - cell viability counter screen (AID 1224840; active = well fitted cell-killing curve with a large enough effect in the repeat runs, not every such curve was filed as active; also: nearly all actives have a fitted effect of over 40% in size). In short, it runs like this: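 Fluorescence read-out of CellTiter-Fluor viability reagent, added after cells had been exposed to compound in DMSO for 17.5 h at 37 C; 30 min development at 37 C/5% CO2. Cells: PGC/ERR line, 2,000/well.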

The nature of assay [15]: qHTS assay to identify small molecule antagonists of the estrogen related receptor signaling pathway with the pleiotropic PPARgamma coactivator (PGC) from Tox21 10K library (AID 1224841; call rule not given here; also: potency is read from the fitted curve at half-maximal effect). In short, it runs like this: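 Luminescence read-out (One-Glo luciferase reagent, 30 min at room temperature) from PGC/ERR cells exposed to DMSO-dissolved test compounds for 18 h at 37 C; cells, 2,000 per well, had been preincubated 6 h before compound transfer.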

Assay [16] can be described thus: qHTS assay to identify small molecule agonists of the estrogen related receptor signaling pathway with the pleiotropic PPARgamma coactivator (PGC) from Tox21 10K library (AID 1224842). Also: nearly all actives have a fitted effect of over 15% in size. Put shortly:
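PGC/ERR reporter cells (NTP line) were seeded 2,000 per well, rested 6 h at 37 C/5% CO2, then pin-dosed with compounds in DMSO for 18 h at 37 C; luciferase read by One-Glo luminescence after 30 min at room temperature.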

Assay [17] can be described thus: qHTS assay to identify small molecule antagonists of the estrogen related receptor (ERR) signaling pathway from Tox21 library (AID 1224848). Also: nearly all actives have a fitted effect of over 50% in size. Put shortly: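 First, 2,000 ERR cells per well were plated and held 6 h at 37 C/5% CO2. Next, compounds in DMSO were pinned in and left 18 h at 37 C. Finally, ONE-Glo was added and luminescence read after 30 min at room temperature.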

Assay [18] can be described thus: qHTS assay to identify small molecule agonists of the estrogen related receptor (ERR) signaling pathway from Tox21 library (AID 1224849; calls by dose curve; also: nearly all actives have a fitted effect of over 15% in size). Particulars: ERR reporter cell line, ONE-Glo luciferase, 18 h; at 92.4 µM (top of the series). Put shortly:
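Luminescence readout (ONE-Glo, 30 min RT) after 18 h compound exposure at 37 C of NTP-supplied ERR reporter cells; cells were plated 6 h before compound addition by pin tool.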

Assay [19] is described as follows: qHTS RealTime-Glo MT Cell Viability Assay in HepG2 cells - 40 hour (AID 1224870). Also: nearly all actives have a fitted effect of over 50% in size. Put shortly:
as §3

Values joined by “and” are separate entries in the source; they are usually repeats but may differ in a detail not shown here. Equal values may be shown once. Records with an inconclusive call do not appear. A structure can be active in one record and inactive in another. Active and inactive are the calls of the source. Unless noted, calls follow the shape of the dose curve; as a rule, active = well fitted curve in the direction sought with a large enough effect in the repeat runs; inconclusive = weak or mixed curves; inactive = no such curve, though single readings can be large; an effect the other way counts as inactive or inconclusive.
% is scaled to controls: 0 for no effect and ±100 for the full control effect.

Thyrotropin receptor (Homo sapiens), sequence (P16473 whole entry, looked up): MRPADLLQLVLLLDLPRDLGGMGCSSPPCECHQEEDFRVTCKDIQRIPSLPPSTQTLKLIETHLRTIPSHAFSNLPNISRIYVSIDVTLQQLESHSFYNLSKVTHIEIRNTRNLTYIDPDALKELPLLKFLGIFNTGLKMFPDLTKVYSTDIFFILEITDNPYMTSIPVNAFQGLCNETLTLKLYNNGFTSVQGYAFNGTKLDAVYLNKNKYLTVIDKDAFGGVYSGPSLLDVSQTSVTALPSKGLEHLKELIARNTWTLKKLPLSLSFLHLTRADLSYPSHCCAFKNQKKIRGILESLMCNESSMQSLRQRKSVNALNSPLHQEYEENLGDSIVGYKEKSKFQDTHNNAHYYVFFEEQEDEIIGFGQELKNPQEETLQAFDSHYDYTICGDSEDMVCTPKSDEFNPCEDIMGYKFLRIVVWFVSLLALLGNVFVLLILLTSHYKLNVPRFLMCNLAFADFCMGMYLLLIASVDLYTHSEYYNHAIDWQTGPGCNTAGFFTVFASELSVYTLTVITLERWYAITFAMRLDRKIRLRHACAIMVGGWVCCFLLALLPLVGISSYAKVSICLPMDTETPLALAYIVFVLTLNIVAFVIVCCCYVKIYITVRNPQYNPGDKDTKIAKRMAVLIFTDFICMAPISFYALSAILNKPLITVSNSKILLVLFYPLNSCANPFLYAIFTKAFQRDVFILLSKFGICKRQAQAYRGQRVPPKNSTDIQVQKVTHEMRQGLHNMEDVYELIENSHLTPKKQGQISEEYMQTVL
Nuclear receptor subfamily 1 group I member 3 (Homo sapiens), sequence (Q14994 whole entry, looked up): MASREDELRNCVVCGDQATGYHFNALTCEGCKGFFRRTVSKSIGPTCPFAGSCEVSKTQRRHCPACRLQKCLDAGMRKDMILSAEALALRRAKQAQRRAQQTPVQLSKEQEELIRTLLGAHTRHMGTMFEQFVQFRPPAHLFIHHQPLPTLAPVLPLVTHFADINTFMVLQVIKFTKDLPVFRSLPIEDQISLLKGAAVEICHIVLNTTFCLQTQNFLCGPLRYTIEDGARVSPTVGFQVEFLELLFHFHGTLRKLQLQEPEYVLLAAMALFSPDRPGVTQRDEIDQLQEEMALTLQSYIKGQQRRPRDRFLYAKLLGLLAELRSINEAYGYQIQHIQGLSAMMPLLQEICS

With `c1ccc2c(c1)Oc1ccccc1O2`, the Potency result in [1], in assay [2], in assay [3], in assay [4], in [5] and in [7] was “inactive” in each case. Moreover, the Potency result in [9], in assay [10] and in assay [11] was “inactive” each time. Further, the call in assay [6], in assay [8], in [12] and in [13] was inactive.

For the molecule `CC(C)(Cl)Cl`, the Potency entry in assay [1], in [2], in assay [14], in assay [3], in assay [4] and in assay [5] was “inactive” in each case. Further, the Potency result in assay [9], in assay [10] and in assay [11] was “inactive” throughout. Further, the call in [6], in [8], in assay [12] and in assay [13] was inactive.

For `COC(=O)c1ccccc1C(=O)OC`, the Potency result in assay [1], in [2], in [3], in assay [4], in assay [5] and in [7] was “inactive” in each case. The Potency result in assay [17], in assay [9], in assay [10] and in [11] was “inactive” each time. The Potency in assay [15] is 38.8 µM (active) and inactive. Further, the result in assay [16], in assay [6], in [8], in [19], in [12] and in [13] was inactive. Moreover, in assay [18], the activity change, positive = activation is -0.694% (inactive) and 10.9% (active).

As to `NCC(O)c1ccc(O)cc1` (stereo not drawn), the Potency result in [1], in [2], in assay [14], in assay [3], in [4] and in [5] was “inactive” throughout. Besides, the Potency entry in [9], in assay [10] and in [11] was “inactive” each time. Further, the call in assay [6], in assay [8], in assay [19], in [12] and in assay [13] was inactive.

For `O=NN1CCCC1`, the Potency in assay [1] was 28.6 µM (active) and inactive; in assay [4], 11.5 µM (active) and inactive; in assay [5], 16.7 µM (active) and inactive. The Potency result in assay [2], in assay [14], in assay [3], in assay [7], in [9] and in assay [10] was “inactive” in each case. Besides, the Potency result in [11] is “inactive”. Moreover, the molecule was called inactive in assay [6], in assay [8], in assay [19], in assay [12] and in assay [13].

In the case of `CCNc1nc(NC(C)(C)C)nc(SC)n1`, the Potency entry in [14], in assay [3], in assay [4], in assay [5], in [7] and in assay [10] was “inactive” throughout. The Potency entry in assay [11] was “inactive”. The call in assay [6], in assay [8], in assay [19], in [12] and in assay [13] was inactive. Besides, the Potency in assay [9] was 43.1 µM (active).

In the case of `Cc1ccc([N+](=O)[O-])cc1C`, the Potency result in assay [1], in assay [2], in assay [14], in assay [3], in [4] and in assay [5] was “inactive” each time. For the same molecule, the Potency result in assay [9], in assay [10] and in [11] was “inactive” each time. Further, the result in assay [6], in assay [8], in assay [12] and in assay [13] was inactive.

Regarding `C=CCO`, the Potency result in [1], in assay [2], in assay [14], in assay [3], in [4] and in assay [5] was “inactive” in each case. Further, the Potency result in assay [9] was “inactive”. Moreover, the molecule was classed as inactive in assay [6], in assay [8], in assay [19], in assay [12] and in assay [13]. Besides, the Potency result in [10] was “inactive and 43.6 µM (active)”; in [11], “inactive and 34.7 µM (active)”.
